# In PubChem BioAssay (NCATS):
# Unmarked numbers belong to inactive results. Results filed as inconclusive are left out. A call without a number means that no potency is given here. Calls of active or inactive are those of the source. The call rests on the fitted dose curve; in most records, active means well fitted curve in the direction sought with a large enough effect; inconclusive means small, poorly fitted or top-dose-only effect, or another doubt; inactive means no such curve, though single readings can be large; an effect the other way counts as inactive or inconclusive. *1 amine or outer side, *2 acyl side, *3 side chain or, on linkers, in order; H or OH if unused. Where a SMILES comes first, the peptide text is derived from it. [ ]: non-standard residue; d: D form. X4 = CC(C)=CCc1cc(C(O)C(N[*:1])C(=O)[*:2])ccc1O
# Tests used:
# [1] = target: Phospholipid hydroperoxide glutathione peroxidase GPX4 (Homo sapiens) (UniProt P36969); assay: Primary qHTS Assay for Inhibitors of Recombinant Selenoprotein Glutathione Peroxidase 4 (GPX4) (AID 1845192); details: recombinant GPX4, GR-coupled NADPH fluorescence, 15 min; series mostly up to 50 µM; further: nearly all actives have a fitted effect of over 65% in size
# Sequence of Phospholipid hydroperoxide glutathione peroxidase GPX4 (Homo sapiens) (P36969 whole entry, looked up): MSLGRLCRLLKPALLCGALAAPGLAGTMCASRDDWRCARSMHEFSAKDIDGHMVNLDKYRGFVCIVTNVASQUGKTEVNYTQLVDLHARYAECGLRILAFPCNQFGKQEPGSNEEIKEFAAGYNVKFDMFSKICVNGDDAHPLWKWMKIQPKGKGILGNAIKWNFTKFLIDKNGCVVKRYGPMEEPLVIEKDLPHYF
# Procedure, shortened: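 Steps: GPX4 plus compound, 30 min RT; add GR/GSH/NADPH master mix; start with cumene hydroperoxide; read 340/450 nm fluorescence at 0 and 15 min. Finals were 200 nM GPX4, 1 mM GSH, 0.5 mM CHP, 0.5 mM NADPH, 100 nM GR.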
# [2] = target: Luciferin 4-monooxygenase (Photinus pyralis) (UniProt P08659); assay: Primary firefly luciferase (FLuc) qHTS assay for identification of artifact compounds. (AID 1845220); details: purified firefly luciferase, luminescence, 5 min; series mostly up to 54.1 µM; further: nearly all actives have a fitted effect of over 60% in size
# Procedure, shortened: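 Titrated compounds were incubated 15 min at RT, protected from light, with luciferin and ATP at 10 uM; reaction started with 10 nM FLuc, luminescence imaged at 5 min, and concentration-response fitted by Hill equation.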
# [3] = Primary fluorescence-based thiol-reactive (MSTI) qHTS assay for identification of artifact compounds. (AID 1845221); details: MSTI thiol-reactivity probe, 1 h; series mostly up to 53.8 µM; further: nearly all actives have a fitted effect of over 65% in size; further: potency means the concentration at half of the fitted maximal effect;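 on activity change, negative = thiol reactive: thiol-reactive compounds lower the probe fluorescence signal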
# Procedure, shortened: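 Reactivity toward the thiol probe MSTI (4 uM) is scored by fluorescence at Ex/Em 525/598 nm after 1 h at room temperature. Acetyl-MSTI and MSTI define the activity scale.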
# [4] = test system: Nanoluciferase (engineered Oplophorus gracilirostris luciferase); assay: Primary Nanoluciferase (NLuc) qHTS assay for identification of artifact compounds. (AID 1845222); details: NLuc-conditioned medium, Nano-Glo luminescence, 5 min; series mostly up to 54.1 µM;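 further: NLuc secreted into diluted conditioned medium of S16 cells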
# Procedure, shortened: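 qHTS format, against NLuc in S16 cell-conditioned medium. Nano-Glo substrate 1:100 was added after 15 min at room temperature. Luminescence was taken after a further 5 min.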
# [5] = Primary redox qHTS assay for identification of artifact compounds. (AID 1845223); details: Amplex Red/HRP redox cycling with DTT, fluorescence; series mostly up to 53.8 µM
# Procedure, shortened: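 Redox-cycling detection via DTT (250 uM final) oxidation coupled to Amplex Red (25 uM)/HRP (250 mU/mL) in HBSS. 15 min preincubation plus 30 min after DTT, room temperature. Ex/Em 525/598 nm; 4-parameter Hill fit against DMSO and 10 uM DA3003.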
structure (smiles),measurement,setting,value
Cc1ccc(C)c(OCCn2cc(C(=O)O)c3ccccc32)c1,Potency,[1],inactive
same,Potency,[2],inactive
same,Potency,[3],inactive
same,Potency,[4],inactive
same,Potency,[5],inactive
COc1ccc(-c2nc(-c3ccc(-c4cccc(Cl)c4)o3)[nH]c2-c2ccc(OC)cc2)cc1,Potency,[1],inactive
same,Potency,[2],inactive
same,Potency,[3],4.23 µM (active)
same,Potency,[4],inactive
same,Potency,[5],inactive
C=C[C@H]1C(O[C@@H]2O[C@H](CO)[C@@H](O)[C@H](O)[C@H]2O)OC=C2C(=O)N3CCc4c([nH]c5ccccc45)[C@H]3C[C@H]21 (stereo not given in full),Potency,[1],inactive
same,Potency,[2],inactive
same,Potency,[3],inactive
same,Potency,[4],inactive
same,Potency,[5],inactive
COc1ccc(Oc2cc(C)c(-c3csc(NC(=O)c4ccncc4)n3)c(C)c2)cc1,Potency,[1],inactive
same,Potency,[2],inactive
same,Potency,[3],inactive
same,Potency,[4],inactive
same,Potency,[5],inactive
COC(=O)c1ccc(OC(CO)C(O)c2ccc(O)c(OC)c2)c(OC)c1 (stereo not given),Potency,[1],inactive
same,Potency,[2],inactive
same,Potency,[3],inactive
same,Potency,[4],inactive
same,Potency,[5],inactive
CC(C)[C@@H]1C(=O)N(S(C)(=O)=O)[C@@H]2CCN(C(=O)/C=C/CN3CCCCC3)[C@H]21,Potency,[1],inactive
same,Potency,[2],inactive
same,Potency,[3],inactive
same,Potency,[4],inactive
same,Potency,[5],inactive
CNC(=O)c1cccc(-c2ccc3c(N4CCOC[C@@H]4C)nc(N4CCOC[C@@H]4C)nc3n2)c1,Potency,[1],inactive
same,Potency,[2],inactive
same,Potency,[3],inactive
same,Potency,[4],inactive
same,Potency,[5],inactive
FC(F)(F)c1cc(-c2ncn(/C=C\c3nnco3)n2)cc(C(F)(F)F)c1,Potency,[1],inactive
same,Potency,[2],inactive
same,Potency,[3],inactive
same,Potency,[4],inactive
same,Potency,[5],inactive
CNC(=O)c1ccccc1Nc1nc(Nc2ccc3c(c2OC)CCCC(N2CCN(CCO)CC2)C3)ncc1Cl (stereo not given),Potency,[1],inactive
same,Potency,[2],inactive
same,Potency,[3],inactive
same,Potency,[4],inactive
same,Potency,[5],inactive
C=C[C@@H]1[C@H](O[C@@H]2O[C@H](CO)[C@@H](O)[C@H](O)[C@H]2O)OC=C(C(=O)O)[C@H]1CCOC(=O)/C=C/c1ccc(O)c(O)c1,Potency,[1],inactive
same,Potency,[2],inactive
same,Potency,[3],1.3 µM (active)
same,Potency,[4],inactive
same,Potency,[5],inactive
CC1=CC(=O)CC(C)(CO)C1(O)/C=C/C(C)O[C@@H]1O[C@H](CO)[C@@H](O)[C@H](O)[C@H]1O (stereo not given in full),Potency,[1],inactive
same,Potency,[2],inactive
same,Potency,[3],10.3 µM (active)
same,Potency,[4],inactive
same,Potency,[5],inactive
CC(=O)O[C@@H]1[C@@H](CO)O[C@@](CO)(O[C@H]2O[C@H](COC(=O)/C=C/c3ccccc3)[C@@H](O)[C@H](O)[C@H]2O)[C@H]1O,Potency,[1],inactive
same,Potency,[2],inactive
same,Potency,[3],4.62 µM (active)
same,Potency,[4],inactive
same,Potency,[5],inactive
C=C[C@H]1[C@H](O[C@@H]2O[C@H](CO)[C@@H](O)[C@H](O)[C@H]2O)OC=C(C(=O)OC)[C@H]1CC(=O)O,Potency,[1],inactive
same,Potency,[2],inactive
same,Potency,[3],inactive
same,Potency,[4],inactive
same,Potency,[5],inactive
COC(=O)C12CCC(C)C(C)C1C1=CCC3C4(C)CCC(OC(C)=O)C(C)(C)C4CCC3(C)C1(C)CC2 (stereo not given),Potency,[1],inactive
same,Potency,[2],inactive
same,Potency,[3],inactive
same,Potency,[4],inactive
same,Potency,[5],inactive
CC(O)CO[C@@H]1O[C@H](CO)[C@@H](O)[C@H](O)[C@H]1O (stereo not given in full),Potency,[1],inactive
same,Potency,[2],inactive
same,Potency,[3],inactive
same,Potency,[4],inactive
same,Potency,[5],inactive
O=C(NCc1cccc(O)c1)Nc1nc(-c2ccncc2)cs1,Potency,[1],inactive
same,Potency,[2],inactive
same,Potency,[3],inactive
same,Potency,[4],inactive
same,Potency,[5],inactive
Cc1ccc(C(=O)N(CCCN)C(c2nc3cc(Cl)ccc3c(=O)n2Cc2ccccc2)C(C)C)cc1 (stereo not given),Potency,[1],inactive
same,Potency,[2],inactive
same,Potency,[3],inactive
same,Potency,[4],inactive
same,Potency,[5],inactive
C/C=C(\C)C(=O)O[C@@H]1CC2[C@@H](CC=C3C[C@@H](O[C@H]4C[C@H](OC)[C@H](O[C@H]5C[C@H](OC)[C@H](O[C@@H]6O[C@H](C)[C@@H](O[C@H]7C[C@H](OC)[C@H](O[C@@H]8O[C@H](CO)[C@@H](O)[C@H](O)[C@H]8O)[C@@H](C)O7)[C@H](OC)[C@H]6O)[C@@H](C)O5)[C@@H](C)O4)CC[C@@]32C)[C@@]2(O)CC[C@H](C(C)=O)[C@@]12C (stereo not given in full),"activity change, negative = inhibition",[1],-6.94% [at 9.73 µM]
same,outcome,[2],inactive [at 11.6 µM]
same,"activity change, negative = thiol reactive",[3],14.5% [at 11.5 µM]
same,"activity, negative = inhibition",[4],2.98% [at 11.6 µM]
same,redox activity (% of DA3003),[5],-4.24% [at 11.5 µM]
CC1OC2OC(=O)C3(C)CC4=C(CO)C5=C(CC(=O)C4(C)C(C1=O)C23)C(C)(C)OC(=O)C5 (stereo not given),Potency,[1],inactive
same,Potency,[2],inactive
same,Potency,[3],inactive
same,Potency,[4],inactive
same,Potency,[5],inactive
C[C@H](O)[C@H](O)/C=C/c1cccc(O)c1CO,Potency,[1],inactive
same,Potency,[2],inactive
same,Potency,[3],inactive
same,Potency,[4],inactive
same,Potency,[5],inactive
CC(C)=CCc1cc(C(O)C2NC(=O)CNC(=O)C(Cc3c[nH]c4ccccc34)NC(=O)C3CCCN3C(=O)CNC(=O)C(C(C)C)NC(=O)CNC2=O)ccc1O (stereo not given) (cyclo(G[X4]GVGPW); configuration not given here),Potency,[1],inactive
same,"activity change, negative = inhibition",[2],-7.99% [at 11.6 µM]
same,"activity change, negative = thiol reactive",[3],158% [at 11.5 µM]
same,"activity, negative = inhibition",[4],-5.03% [at 11.6 µM]
same,redox activity (% of DA3003),[5],10.2% [at 11.5 µM]
